Results on 99 compounds are retold here after PubChem BioAssay AID1276 (Columbia University Molecular Screening Center, 2008).

About 2,000 (1.1%) of roughly 190,000 compounds were called active. This is one part of a sample in which actives are shown more often than they occur. Values without a mark were called inactive.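 Rule for the calls: active = activation above a set limit, based on mean plus 3 SD of controls (cut at about 140% in these data); inconclusive = one replicate above the limit, the other below; inactive = the rest.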

The assay in a line: APP 5'UTR reporter signal increase – luciferase, SH-SY5Y cells, primary screen (AID 1276). Particulars: SH-SY5Y APP 5'UTR luciferase reporter, luminescence; at 2 µM; stronger effect = higher value; zero percent = DMSO vehicle wells. On the technique in general: Reporter assays use an easily measured gene product as a stand-in for the process of interest.
Consider `O=C(Nc1cccc(Cl)c1N1CCOCC1)c1ccc2c(c1)OCCO2`, for which the activation was 12.9%.
In the case of `COCc1nnc(NC(=O)c2ccc3c(c2)OCO3)s1`, the activation is 61.2%.
Consider `Cc1nc2cc(NC(=O)NCc3ccccc3)ccc2o1`, for which the activation was 23.1%.
As for `C/C(=N/NC(=S)Nc1ccccc1)c1ccc2c(c1)OCO2`, the activation was 11.9%.
Take `CCN(CC)C(=O)CSc1ncnc2c1cnn2-c1ccccc1`: the activation is 15.2%.
Consider `Cc1cc(Cl)ccc1OCc1nc(-c2ccncc2)no1`, for which the activation was 95.7%.
For `Cc1ccc(C(=O)N2CCN(S(=O)(=O)N3CCOCC3)CC2)cc1`, the activation was 0.65%.
For `CSCC[C@H](NC(=O)NC1CCCC1)C(=O)O`, the activation is -20.9%.
Regarding `CC(=O)Nc1cccc(-c2csc(Nc3cccc(C)n3)n2)c1`, the activation is 177% (active).
`CN1CCCC(OC(=O)COc2ccc(Br)cc2)C1` (centres undefined): the activation is 3.06%.
For the compound `O=C(Nc1ccc2c(c1)OCCO2)c1ccc(Cl)c(S(=O)(=O)N2CCCCC2)c1`, the activation was 30.1%.
Turning to `Cc1[nH]c2c(C(=O)N3CCCC(CCC(=O)NCc4ccccc4F)C3)cccc2c1C` (centres undefined), the activation is 17.2%.
On to `C/C(CC(=O)Nc1ccc(Cl)cc1)=N\NC(=O)C(=O)NCCO`, for which the activation is 6.46%.
Then `Cc1cccc(C(=O)c2cccc(C)c2)c1`, with 7.97%.
As to `CCOCCCNC(=S)N1CCC(NC(=O)C2CCCCC2)CC1`, the activation was -16.3%.
Take `O=C(NCCc1ccccc1)c1ccc(OCCOc2ccccc2)cc1`: the activation was 4.18%.
For `N/C(=N\OC(=O)c1cc(-c2ccccc2)nc2ccccc12)c1ccncc1`, the activation was 7.36%.
In the case of `O=C(Nc1nc(-c2ccc(-c3ccccc3)cc2)cs1)c1cnccn1`, the activation was 11%.
Consider `Cc1cccc(OC(=O)c2sc3ncn(C)c(=O)c3c2C)c1`, for which the activation is 62.6%.
Consider `Cc1cc(C)nc(N2CCC(C(=O)Nc3ccc4c(c3)OCCO4)CC2)n1`, for which the activation was 2.98%.
Then `Fc1ccc2nc(N3CCCCC3)sc2c1`, with 112%.
Then `S=C(NCc1ccco1)Nc1ccc2c(c1)OCCO2`, with 18.6%.
For the compound `CCOC(=O)c1ccccc1NC(=O)CSc1nc2ccccc2c(=O)[nH]1`, the activation was -2.72%.
For the compound `COC(=O)c1nc2ccccc2s1`, the activation was -8.64%.
As to `COc1cccc(/C(C)=N/Nc2ncc(Cl)cc2Cl)c1`, the activation is 24.9%.
For the compound `COc1ccc(Nc2ncc(F)c(N3CCOCC3)n2)cc1`, the activation was 153% (active).
On to `NC(=O)COC(=O)/C=C/c1ccc2ccccc2n1`, for which the activation is 2.32%.
With `COc1ccc(N2C(=O)CC(Sc3n[nH]c(-c4ccc(C)cc4)n3)C2=O)cc1` (centres undefined), the activation was 14.7%.
For `CN1CCN(c2ccc(NC(=O)c3ccc4c(c3)OCCO4)cc2Cl)CC1`, the activation was 144% (active).
As for `COc1cc(NC(=O)c2cccs2)ccc1NC(=O)c1ccccc1Cl`, the activation is 37.2%.
Turning to `Cc1csc(SCC(=O)Nc2sccc2C#N)n1`, the activation was 192% (active).
On to `CCc1nnc(NC(=O)CSc2nc(SC)ns2)s1`, for which the activation is 542% (active).
As to `O=C(Nc1ccc2oc(-c3ccccc3F)nc2c1)c1ccco1`, the activation was 146% (active).
For the compound `COc1ccccc1Oc1ccc(N/C=C2/CCCC2=O)cc1`, the activation is 17.2%.
As to `O=C(CSc1ccccc1)Nc1ccc(NC(=O)c2ccco2)cc1`, the activation is 6.16%.
Regarding `CCCCOc1ccc(C(=O)NCc2ccco2)cc1`, the activation was 4.26%.
On to `O=C(COC(=O)[C@H](Cc1ccccc1)NC(=O)c1cccs1)Nc1cc(F)ccc1F`, for which the activation is 12.5%.
Turning to `CN(C)CCn1c(=S)[nH]c2ccc(Cl)cc2c1=O`, the activation was -6.45%.
Then `O=C(NNc1ncnc2c1cnn2-c1ccccc1)c1ccco1`, with 6%; and `OCCNc1nc2ccccc2[nH]1`, with 16.1%.
In the case of `O=C(NCc1nnc(SCC(=O)N2CCCc3ccccc32)o1)c1ccccc1F`, the activation is -9.96%.
Turning to `O=[N+]([O-])c1ccc2[nH]c3c(c2c1)CCCC3O` (centres undefined), the activation was -8.34%.
Then `C/C(=N\Nc1ncc(Cl)cc1Cl)c1ccc(S(=O)(=O)NCc2ccco2)cc1`, with 100%.
Then `CCc1ccc2oc(-c3ccc(N)cc3)nc2c1`, with 141% (active); and `O=C(NNC(=O)c1ccc(Cl)cc1Cl)c1cccs1`, with 59.2%; and `CCOc1cccc(-n2nnnc2-c2ccc(OC)cc2)c1`, with -65.8%.
Regarding `O=C(O)c1ccc2c(c1)C(=O)N(c1ccc(/C=C/C(=O)c3ccccc3)cc1)C2=O`, the activation is 19.3%.
Consider `CC(C)C(=O)Nc1cccc(C(=O)Nc2ccc3c(c2)OCO3)c1`, for which the activation is 138% (active).
With `COc1cccc(-c2nc3cc(C)ccc3o2)c1`, the activation was 172% (active).
Consider `Cc1ccc(-c2csc(NNC(=O)c3ccccc3)n2)cc1`, for which the activation was 3.5%.
In the case of `COc1ccc(-n2nnnc2SCC(=O)Nc2ccccc2)cc1`, the activation was 6.08%.
Turning to `O=C(/C=C/c1ccc(OCc2c(F)cccc2Cl)cc1)N1CCOCC1`, the activation was 12.2%.
As for `COc1ccc2nc(SCc3ccccc3)nc(C)c2c1`, the activation is 170% (active).
Regarding `Oc1ccc(-c2csc(Nc3cccnc3)n2)cc1`, the activation is 17.7%.
On to `COc1ccc(-c2nnc3ccc(SCc4ccccc4)nn23)cc1`, for which the activation is -7.22%.
`CCOC(=O)c1c(/N=C/C2C(=O)CC(C)(C)CC2=O)sc(C)c1C`: the activation was 2.63%.
As for `Cc1nc2ccccc2nc(=O)c1NNc1ccc([N+](=O)[O-])cc1`, the activation was -4.38%.
Then `Cc1c(C2=CCN(S(=O)(=O)c3ccc(Cl)cc3)CC2)c2ccccc2n1C`, with -2.27%; and `Cc1ccc(NC(=S)N2CCN(c3ncccn3)CC2)cc1C`, with 2.51%.
On to `Cc1cccc(NC(=O)c2nnn(-c3cccc(C(F)(F)F)c3)c2N)c1`, for which the activation is 27.1%.
Then `Cc1ccc(NC(=O)c2csc3c2CCCC3)cc1`, with 232% (active); and `COc1ccccc1N1CC(O)=C(c2nc3ccccc3s2)C1=N`, with 1.68%.
Take `O=[N+]([O-])c1ccc2oc(-c3cccc(O)c3)nc2c1`: the activation was 184% (active).
For `O=C(O)CCCCc1nc2ccccc2s1`, the activation is -11.6%.
Regarding `CNC(=S)N1N=C(c2ccccc2)CC1c1ccc(Br)cc1` (centres undefined), the activation was 16.3%.
On to `COc1ccc(/C=C/C(=O)Nc2ccc3c(c2)OCCO3)cc1OC`, for which the activation was -0.48%.
Turning to `COc1ccc(C2CC(c3cccs3)=Nc3ccccc3S2)cc1OC` (centres undefined), the activation is 2.96%.
`CC1(C)CC(=O)C=C(N2CCOCC2)C1`: the activation is 6.79%.
With `CCOC(=O)c1ccc(NC2Nc3cc(C)nn3S2)cc1` (centres undefined), the activation is 4.66%.
As for `O=C(CN1CCN(c2ccc(O)cc2)CC1)Nc1cc(S(=O)(=O)N2CCOCC2)ccc1Cl`, the activation was 2.42%.
Turning to `O=C(c1cnn2ccccc12)N1CCc2ccccc21`, the activation is 145% (active).
In the case of `COc1ccc(OC)c(C(=O)CSc2nnc(-c3cccs3)o2)c1`, the activation was -1.75%.
As to `Cc1ccc(-c2cc(N)on2)cc1`, the activation was -4.88%.
In the case of `Cn1nnnc1SCC(=O)NNC(=O)c1ccc(Br)cc1`, the activation was -3.54%.
`COc1ccc(-c2nnc(SCC(=O)c3cccs3)o2)c(OC)c1`: the activation is 142% (active).
On to `O=C(NCCOc1ccccc1)c1ccccc1`, for which the activation was 123%.
Take `Brc1ccc(-c2csc(N/N=C/c3ccc4c(c3)OCO4)n2)cc1`: the activation was -0.09%.
As for `O=C(CCC1CCCN(C(=O)Cc2ccc(F)cc2)C1)N1CCN(c2ccccn2)CC1` (centres undefined), the activation was 10.5%.
As to `COC(=O)c1c(NC(C)=O)sc(C(=O)Nc2ccccc2OC)c1C`, the activation is 2.59%.
As for `COc1ccc(Nc2nc(-c3ccccc3)cs2)cc1`, the activation was 148% (active).
As to `O=C(Cc1ccccc1)NNC(=O)C1CCN(c2ncccn2)CC1`, the activation is 18.4%.
Turning to `COc1ccccc1CNC(=O)c1ccc(SC)cc1OC`, the activation was -5.82%.
With `Cc1cccc(C)c1OCC(=O)NC(Cc1c[nH]c2ccccc12)C(=O)O` (centres undefined), the activation is 10.3%.
Then `Clc1ncn(CCOc2ccccc2)c1Cl`, with -15.2%.
As for `CC(=O)NCCc1nc2cc(NC(=O)c3ccccc3)ccc2n1C`, the activation is 55.4%.
Take `COc1cc([N+](=O)[O-])ccc1NC(=O)CN1CCCC1`: the activation was -0.5%.
Turning to `C=CCSc1nc2ccccc2[nH]1`, the activation is 15.8%.
With `O=S(=O)(Nc1ccccn1)c1cccc(S(=O)(=O)c2ccc(Cl)cc2)c1`, the activation was 8.9%.
Take `COc1ccc(-n2ncc3c(N4CCCc5ccccc54)ncnc32)cc1`: the activation is 48.9%.
As for `CCN(CC(=O)Nc1ccc(Cl)c(S(=O)(=O)N(C)C)c1)Cc1nc2ccccc2c(=O)[nH]1`, the activation is -2.77%.
Then `CSc1ncccc1C(=O)Nc1nc2ccc(F)cc2s1`, with 52.4%; and `O=C(Nc1ccc(Oc2ccccc2)cc1)c1ccco1`, with 163% (active); and `CCOc1ccc(CN2CCN(Cc3ccon3)CC2CCO)cc1` (centres undefined), with 7.1%.
Consider `CCOCCCN(C(=O)Cn1nnc(-c2ccc(OC)c(OC)c2)n1)C(CC)C(=O)NC1CCCC1` (centres undefined), for which the activation was 7.01%.
With `O=C(CSc1nnc(SCc2ccc(Cl)cc2)s1)N/N=C/c1ccccc1Cl`, the activation was -2.73%.
Turning to `CCc1nc2ccccc2c(C(=O)OC2CCCCC2=O)c1C` (centres undefined), the activation was 2.83%.
Regarding `CN(C(=O)CSc1nncc2ccccc12)C1CCCCC1`, the activation is 56.8%.
Then `CCOC(=O)c1cc2c(=O)[nH]c(C(Cl)(Cl)Cl)nc2o1`, with 5.69%; and `COc1ccc(-c2csc(Cc3nc(O)cs3)n2)cc1`, with 157% (active).
